Each structure is given as a SMILES string.

Common to all, as to type: functional
The target of assay [1] is Solute carrier family 2, facilitated glucose transporter member 1 (Homo sapiens) (UniProt P11166). Nature of the assay: ST_JUDE_LEISH: Cytotoxicity at 2uM final concentration against transgenic Leishmania Mexicana promastigotes LmGLUT1 that are glucose transport deficient and complemented with the human glucose transporter GLUT1. Activity is measured by DNA content using SYBR green in vitro.
Sequence of Solute carrier family 2, facilitated glucose transporter member 1 (Homo sapiens) (P11166 whole entry): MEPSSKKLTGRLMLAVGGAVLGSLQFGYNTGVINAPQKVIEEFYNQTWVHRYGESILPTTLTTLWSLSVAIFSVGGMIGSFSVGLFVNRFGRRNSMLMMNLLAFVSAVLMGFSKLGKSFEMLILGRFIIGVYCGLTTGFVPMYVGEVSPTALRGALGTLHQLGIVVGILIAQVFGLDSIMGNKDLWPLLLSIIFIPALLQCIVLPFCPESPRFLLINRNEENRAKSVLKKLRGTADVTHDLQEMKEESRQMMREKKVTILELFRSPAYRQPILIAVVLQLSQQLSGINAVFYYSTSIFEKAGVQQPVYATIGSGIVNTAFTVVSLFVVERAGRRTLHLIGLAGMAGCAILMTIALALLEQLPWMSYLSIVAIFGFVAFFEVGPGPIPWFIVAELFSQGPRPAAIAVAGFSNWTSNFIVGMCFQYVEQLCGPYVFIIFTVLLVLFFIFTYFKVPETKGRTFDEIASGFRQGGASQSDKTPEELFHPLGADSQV

Assay [2] concerns the target Hexose transporter 1 (Plasmodium falciparum) (UniProt O97467). Nature of the assay: ST_JUDE_LEISH: Cytotoxicity at 2uM final concentration against transgenic Leishmania Mexicana promastigotes LmPfHT that are glucose transport deficient and complemented with the Plasmodium falciparum hexose transporter. Activity is measured by DNA content using SYBR green in vitro.
The target in assay [3] is Glucose transporter (Leishmania mexicana) (UniProt O61059). In words: ST_JUDE_LEISH: Cytotoxicity at 2uM final concentration against transgenic Leishmania Mexicana promastigotes LmGT2 that are glucose transport deficient and complemented with the L. Mexicana glucose transporter 2. Activity is measured by DNA content using SYBR green in vitro.

Regarding `CCN(CC)CCCNc1ncc2c(-c3ccc(NC(=O)Nc4cc(C(F)(F)F)ccc4F)c(F)c3)nn(C)c2n1`, the results for the inhibition in assay [1], in assay [2] and in assay [3] were -0.37%, -0.41% and -1.03%, respectively.

With `Oc1ccc(Cl)cc1CN1CCC2(CCCN(CC3CCC3)C2)C1` (stereo not drawn), the values for the inhibition in assay [1], in assay [2] and in assay [3] were -3%, -0.63% and 1.23%, respectively.

`CC1CN(c2ccnc3ccc(Sc4ccc(Oc5ccccc5)cc4)cc23)CC(C)N1` (stereo not drawn): the values for the inhibition in assay [1], in assay [2] and in assay [3] were 0.07%, 2.41% and -0.77%, respectively.

As for `CCCCOc1ccc(C(O)C(CN2CCCCC2)c2ccccc2)cc1` (stereo not drawn), the values for the inhibition in assay [1], in assay [2] and in assay [3] were 1.61%, 1.36% and 0.33%, respectively.

As to `CC(C)(C)c1ccc2[nH]c(-c3ccc(/C=C/C(=O)NCc4cccc(C(F)(F)F)c4)cc3)nc2c1`, the inhibition in assay [1] was determined as 3.32%; in assay [2], 5.66%; in assay [3], 2.22%.

For the compound `COc1ccc(-c2cnc3[nH]cc(-c4ccc(C(=O)O)c(C)c4)c3c2)cn1`, the inhibition was 0.31% in assay [1], -0.48% in assay [2] and 0.32% in assay [3].

With `Cc1cc(Nc2ccccc2)nc(Nc2ccccc2C)n1`, the figures for the inhibition in assay [1], in assay [2] and in assay [3] were 5.24%, 4.32% and 0.47%, respectively.

In the case of `CCC1CCCCN1S(=O)(=O)c1ccc(OC)c(N2CCN(C(=O)C(Cl)(Cl)Cl)CC2)c1` (stereo not drawn), the inhibition in assay [1] turned out to be 4.89%; in assay [2], 6.41%; in assay [3], 6.44%.

Regarding `CC(C)C[C@@H](/C=N/N1CC(=O)NC1=O)NC(=O)[C@H](CC(C)C)NC(=O)c1ccc(OCCN2CCOCC2)cc1`, the inhibition in assay [1] was -0.34%; in assay [2], 2.99%; in assay [3], 1.11%.

As to `CCCC/C=C(\Cl)c1ccc(O)c2c1C[C@H]1C[C@H]3[C@H](N(C)C)C(O)=C(C(N)=O)C(=O)[C@@]3(O)C(O)=C1C2=O`, the results for the inhibition in assay [1], in assay [2] and in assay [3] were -0.21%, -1.57% and 0.16%, respectively.

Turning to `c1ccc(-c2ccc3c(Nc4ccc5[nH]ncc5c4)ccnc3c2)nc1`, the figures for the inhibition in assay [1], in assay [2] and in assay [3] were 4.92%, 4.75% and 5.04%, respectively.

Take `COc1cccc(-c2nn(C)c3sc(C(=O)NCCN4CCN(c5ccccc5F)CC4)cc23)c1`: the inhibition in assay [1] is -0.88%; in assay [2] it was 2.01%; in assay [3] it was 0.29%.

Turning to `CC(CN1CCN(C)CC1)C(=O)Nc1ccc(-c2ccc(-c3nc4ccccc4[nH]3)cc2)cc1` (stereo not drawn), the inhibition in assay [1] is 0.19%; in assay [2], 3.04%; in assay [3], 1.16%.

In the case of `CC(C)CNCc1ccc(-c2ccccc2CN(C(=O)NCCc2ccccc2)C2CCN(Cc3ccccc3)CC2)cc1`, the inhibition is 1.25% in assay [1], 1.42% in assay [2] and -0.19% in assay [3].

Regarding `N#Cc1cccc(NC(=O)c2cccc(S(=O)(=O)NC3CCN(CC4CCCCC4)C3)c2)c1` (stereo not drawn), the inhibition in assay [1] turned out to be 0.54%; in assay [2], 1.11%; in assay [3], 3.37%.

For the compound `O=C(Nc1ccc(Cl)c(Cl)c1)N1CCc2ccc(OCCCN3CCCCC3)cc2CC1`, the inhibition in assay [1] amounted to 17.5%; in assay [2] it was 16.2%; in assay [3] it was 20.3%.

As to `O=C1C(c2ccccc2)=C(Nc2cccc(OC(F)(F)C(F)F)c2)c2ccccc21`, the results for the inhibition in assay [1], in assay [2] and in assay [3] were 5.8%, 4.03% and 1.33%, respectively.

As to `Nc1nc(N)c2c(ccc3c2ccn3Cc2ccccn2)n1`, the figures for the inhibition in assay [1], in assay [2] and in assay [3] were 86.5%, 92% and 78%, respectively.

With `COc1ccccc1CCNc1nc(C)cc(N[C@@H](Cc2ccccc2)C(=O)NCCc2ccccc2)n1`, the inhibition amounted to 7.15% in assay [1], 7.61% in assay [2] and 2.86% in assay [3].

In the case of `Cc1cccn2c(=O)c3cc(C(=O)NC(C)c4ccccc4)c(=N)n(CCN4CCOCC4)c3nc12` (stereo not drawn), the results for the inhibition in assay [1], in assay [2] and in assay [3] were 3.65%, 1.65% and -1.52%, respectively.

Take `O=C(NCc1ccc(Cl)c(Cl)c1)c1cc(CNC2CCNCC2)ccc1O`: the inhibition in assay [1] amounted to 0.91%; in assay [2], 5.71%; in assay [3], 2.11%.

For `CC1(C)NC(N)=NC(=N)N1OCCCOc1cccc2ccccc12`, the figures for the inhibition in assay [1], in assay [2] and in assay [3] were 54.8%, 61.1% and 45.4%, respectively.

Regarding `CNC(=O)c1cc(S(=O)(=O)N2CCN(c3ccccn3)CC2)cs1`, the inhibition in assay [1] is 0.24%; in assay [2], 0.78%; in assay [3], -2.48%.

Consider `Cc1ccc(N2C(=O)C3C(C2=O)C2(c4ccccc4)C(=O)C3(c3ccccc3)C(c3ccccc3)=C2c2ccccc2)c(C)c1` (stereo not drawn), for which the inhibition was 6.28% in assay [1], 4.9% in assay [2] and 3.25% in assay [3].

For `C=CCOc1ccc(C(=O)Nc2nonc2-c2ccc(OC)c(OC)c2)cc1`, the inhibition in assay [1] stood at 1%; in assay [2] it was 1.23%; in assay [3], 1.78%.

For `COc1ccc2ncc(F)c([C@H](O)CN3CCC(NCc4cc5c(cn4)OCCO5)CC3)c2c1`, the figures for the inhibition in assay [1], in assay [2] and in assay [3] were 6.21%, 6.52% and 2.51%, respectively.

For `CCCc1cn2c3c(cc(C(=O)N[C@@H](Cc4ccccc4)[C@H](O)CNC4CCCCC4)cc13)N(CC)S(=O)(=O)CC2`, the inhibition in assay [1] is 0.5%; in assay [2], 0.94%; in assay [3] it was -0.79%.

Turning to `Cc1cc(C)c2cc(CNCCCNc3nc4ccccc4[nH]3)[nH]c2c1`, the inhibition in assay [1] came out at 1.11%; in assay [2] it was 0.15%; in assay [3], 2.91%.

For the compound `CCN(CC)CCN(Cc1ccc(-c2ccc(C(F)(F)F)cc2)cc1)C(=O)Cn1cc(Cc2cnn(C)c2)c(=O)nc1/C=C/c1cccc(F)c1F`, the results for the inhibition in assay [1], in assay [2] and in assay [3] were 3.81%, 4.43% and 2.54%, respectively.

Take `CN(c1ccc(NC(=O)Nc2cccc(Cl)c2)cc1)c1ccnc(N)n1`: the inhibition in assay [1] was -0.39%; in assay [2], 1.34%; in assay [3], -0.01%.

For the compound `Cc1ccccc1CNc1noc(-c2c(F)cccc2Cl)n1`, the inhibition in assay [1] was 4.28%; in assay [2], 5.55%; in assay [3], 5.34%.

Consider `Cc1cnc(NCCc2ccc(F)cc2)nc1NCCC(=O)Nc1ccccc1`, for which the inhibition in assay [1] is 4.88%; in assay [2], 4.76%; in assay [3], 2.38%.

Consider `Fc1cc(Cl)ccc1Nc1ccnc(Nc2ccc3cn[nH]c3c2)n1`, for which the inhibition in assay [1] stood at 12.7%; in assay [2], 10.7%; in assay [3] it was 5.1%.

Consider `Cc1ccc(NC(=O)c2ccc3ncccc3c2)cc1OC1CCN(Cc2ccc(F)cc2)C1` (stereo not drawn), for which the inhibition in assay [1] stood at 1.19%; in assay [2], 0.73%; in assay [3], 1.26%.

With `COc1ccc(CN(C)CCCc2ccc(NC(=O)c3cccc4c(O)c5ccccc5nc34)cc2)cc1OC`, the inhibition was 6.56% in assay [1], 3.71% in assay [2] and 1.93% in assay [3].

Turning to `O=C(NCCOc1ccccc1)[C@H](Cc1ccccc1)Nc1ccnc(NCC2CCCCC2)n1`, the figures for the inhibition in assay [1], in assay [2] and in assay [3] were 2.23%, 1.21% and 0.92%, respectively.

Usually inhibition stands for the change of the read-out against control, counted positive when it falls.
